SW480 rereplic – A quantitative high throughput screen for small molecules that induce DNA re-replication in SW480 colon adenocarcinoma cells. SW480 DNA re-replication, Hoechst DNA content imaging, 48 h. Potency, µM (doses to about 46.1 µM), inactives show at the top dose re-replication activation, actives largely listed as activators. 340,000 tested, 1.8% active; further: % of control where 0% means no effect; nearly all actives have a fitted effect of over 55% in size
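Image-based DNA-content assay: after two days of treatment, nuclei were labelled with the DNA dye Hoechst and imaged, and hits were compounds raising the count of nuclei showing high fluorescence intensity.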
KB-3-1 tox – qHTS assay for MDR1-selective chemotherapeutics: Primary screen using the parental adenocarcinoma cell KB-3-1; Potency, µM (titrated, usually from 46.1 µM), most hits filed as cytotoxic; KB-3-1 viability, CellTiter-Glo ATP luminescence, 72 h; 400,000 tested, 1.4% active; further: on the % scale 0 is the no-effect control and ±100 the full control effect; nearly all actives have a fitted effect of over 60% in size
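Screening of KB-3-1 cells (DMEM, 10% FBS, phenol-red free) ran from lowest to highest compound concentration; after 72 h at 37 °C viability was read luminescently and curves fitted.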
MCF10A rereplic – A quantitative high throughput screen for small molecules that induce DNA re-replication in MCF 10a normal breast cells. MCF 10A DNA re-replication, Hoechst nuclear intensity, 48 h. Potency, µM (top dose mostly 46.1 µM), without a hit: at the top dose activity, positive = re-replication, usual class: activators. 350,000 tested, 2.9% active. AID 624296, 2012; further: % of control where 0% means no effect; nearly all actives have a fitted effect of over 50% in size
ELG1 repair inh – qHTS screen for small molecules that inhibit ELG1-dependent DNA repair in human embryonic kidney (HEK293T) cells expressing luciferase-tagged ELG1; 330,000 tested, 2.3% active; Potency, µM (top dose mostly 46.1 µM), for inactives: at the highest dose activity change, negative = inhibition, actives largely listed as inhibitors; HEK293T ELG1-luciferase reporter, luminescence, 16 h; DNA damage induced by 5-fluorouridine; further: on the % scale 0 is the no-effect control and ±100 the full control effect; nearly all actives have a fitted effect of over 55% in size
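Step one: seed 2,000 cells per well. Step two: pin-transfer compound or DMSO alongside 5-fluorouridine. Step three: incubate 16 hr, 37 °C, 5% CO2. Step four: add ONE-Glo, wait 30 min, read luminescence.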
KB-V1 cytotox – qHTS assay for MDR1-selective chemotherapeutics: Primary screen using the drug-selected MDR subline cells KB-V1; AID 1347076, 2019; KB-V1 MDR cells viability, CellTiter-Glo, 72 h; Potency, µM (doses to about 46.1 µM), hits mostly cytotoxic; 400,000 tested, 3.4% active; further: on the % scale 0 is the no-effect control and ±100 the full control effect; nearly all actives have a fitted effect of over 60% in size
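Following 72 h at 37 degrees C with compound, KB-V1 cell viability was read by CellTiter-Glo luminescence, medium being phenol-red-free DMEM plus 10% FBS; concentration-response parameters came from normalized, curve-fitted qHTS data.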
Active calls of the source: *; i = inactive; ? = inconclusive; . = not tested or not shown; [ ] = dose if it differs, or a comment. Hits are enriched below; roughly 8.1% of the tested compounds scored in any of these assays. The call rests on the fitted dose curve; in most records, active means well fitted curve in the direction sought with a large enough effect; inconclusive means small, poorly fitted or top-dose-only effect, or another doubt; inactive means no such curve, though single readings can be large; an effect the other way counts as inactive or inconclusive. Potency means the concentration at half of the fitted maximal effect.

SMILES	SW480 rereplic	KB-3-1 tox	MCF10A rereplic	ELG1 repair inh	KB-V1 cytotox
O=C(NC(=S)NC1C2CC3CC(C2)CC1C3)c1ccccc1 (stereo unspecified)	21%	i	?	13%	i
CCn1c(-c2cc(-c3ccccc3OC)nc3ccccc23)n[nH]c1=S	?	i	?	16µM*	?
COc1ccc(-c2cc(NC=O)c3ncc(-c4cccc(C(=O)NCCN(C)C)c4)n3c2)cc1	.	i	.	.	i
O=C(c1cn(-c2ccccc2)nc1-c1cccs1)N1CCN(c2ccccc2)CC1	2.9µM*	8.2µM*	6.5µM*	6%	?
CC(C)C[C@H]1COc2cc(N3CCC[C@H]3CO)ccc2S(=O)(=O)N1	.	i	.	.	?
C=C(C)COc1ccc(-c2n[nH]c(C)c2-c2ccc(OC)c(OC)c2)c(O)c1	25%	6.5µM*	?	21µM*	5.8µM*
CCN1CCN(c2nc(Nc3cccc(C)c3)nc(N)c2[N+](=O)[O-])CC1	0%	i	0%	?	4.1µM*
Cc1nc(-c2ccccc2)sc1-c1nc(-c2cccs2)ncc1S(=O)(=O)c1ccccc1	.	.	.	16%	.
CC(OC(=O)c1cccs1)C(=O)NC1CCCCC1C (stereo unspecified)	-14%	i	?	4%	i
O=C(NC1CCCCC1)c1ccccc1NC(=O)C1CC1	0%	i	20%	7%	16µM*
COc1ccc(NC(=S)NNC(=O)C2CC2c2ccc(C)cc2)cc1 (stereo unspecified)	18µM*	i	?	-10%	i
COc1cccc(-c2ccc(NC(=O)C3CCCN(Cc4cnc(C)s4)C3)cc2)c1 (stereo unspecified)	-5%	i	6%	-23%	i
COc1ccccc1N1CCN(C(=S)NC(=O)/C=C/c2ccc(F)cc2)CC1	-5%	i	1%	?	i
O=C(Nc1cccc(-c2cn3ccccc3n2)c1)c1cccc(Cl)c1	21%	i	?	?	9.2µM*
CCOc1ccc(/C=C/C(=O)Oc2ccc(OC)cc2)cc1	15µM*	i	5%	-4%	?
CN(CC(=O)Nc1ccc2c(c1)OCO2)S(=O)(=O)c1ccc2c(c1)CCC(=O)N2	-30%	i	-5%	6%	i
Cc1cc(C)c(NC(=O)c2cccc3c2C(=O)N(C2CCCCC2)C3)c(C)c1	-7%	21µM*	?	-19%	?
CCN(CC)S(=O)(=O)c1cc(NC(=O)COc2ccc(C#N)cc2OC)ccc1C	.	i	5%	13µM*	?
Oc1ccc(CN2CCN(c3ccccc3)CC2)c2cccnc12	?	?	?	?	i
CC(C)(C)C(=O)CN1C(=O)C2(OCCO2)c2ccccc21	-5%	i	-1%	10%	i
CN(C)/C=C(\C=O)c1c(Cl)cccc1Cl	-9%	i	7%	7%	i
c1ccc(C2CCC(N3CCNCC3)CC2)cc1 (stereo unspecified)	-4%	i	12%	0%	i
O=C(Nc1cccc(-c2csc(Nc3cccc(C(F)(F)F)c3)n2)c1)c1cc([N+](=O)[O-])cc(C(F)(F)F)c1	?	i	?	2.6µM*	i
C=CCN1[C@@H](C(C)C)COCCS1(=O)=O	.	i	.	.	i
COc1ccc(-c2nnc3ccc(SC(C)C)nn23)cc1OC	.	i	.	.	21µM*
SMILES	SW480 rereplic	KB-3-1 tox	MCF10A rereplic	ELG1 repair inh	KB-V1 cytotox
CCN(CC)CCNC(=O)c1ccc(NC(=O)C2CCN(c3ncnc4sc(C)c(C)c34)CC2)cc1	21µM*	i	?	?	i
COc1ccc(-c2n[nH]c(=S)n2C2CCCCC2)cc1	-3%[9.22 µM]	i	2%	-14%	i
COc1cc(C2CC(=O)N(Cc3ccc(F)cc3)c3ccccc3S2)cc(OC)c1OC (stereo unspecified)	.	?	.	.	12µM*
C=C(C)COc1ccc(-c2[nH]ncc2Oc2ccccc2OCC)c(O)c1	?	?	16µM*	-28%	i
COc1ccc(-c2nc(SC)n(C)c(=O)c2C#N)cc1OC	1%	i	?	?	i
COc1ccc(S(=O)(=O)N(C)CC(=O)NCCC2=CCCCC2)cc1C	-2%	i	0%	-4%	i
CCC(C)OC(=O)/C(C#N)=C/c1ccc(-c2ccc(Br)cc2)o1 (stereo unspecified)	.	i	.	.	i
O=C(N/N=C/c1ccc([N+](=O)[O-])cc1)c1ccc(NS(=O)(=O)c2cccs2)cc1	-9%	i	-2%	-11%	i
CC[C@H](C)[C@H]1O[C@]2(CC[C@@H]1C)C[C@@H]1C[C@@H](CC=C(C)[C@@H](O[C@H]3C[C@H](OC)[C@@H](O[C@H]4C[C@H](OC)[C@@H](O)[C@H](C)O4)[C@H](C)O3)[C@@H](C)C=CC=C3CO[C@@H]4[C@H](O)C(C)=C[C@@H](C(=O)O1)[C@]34O)O2	-9%	7.3µM*	?	.	23µM*
O=C(Oc1c(CN2CCOCC2)cc(Cl)c2cccnc12)c1cccs1	8.2µM*	?	?	?	?
COc1cc(C(=O)OCCCN2CCCN(CCCOC(=O)c3cc(OC)c(OC)c(OC)c3)CC2)cc(OC)c1OC	?	i	?	.	?
COc1cc(/C=C(/C#N)c2nc3ccccc3[nH]2)ccc1OCC(=O)Nc1ccccc1C(C)C	?	?	2.9µM*	?	?
COC(=O)c1ccccc1NC(=O)CN1C(=O)C2CCCN2c2ncc(Cl)cc21 (stereo unspecified)	.	.	.	-4%	.
Cc1cc(C(=O)CN2C(=O)NC3(CCCc4sccc43)C2=O)c(C)n1-c1ccc(Cl)cc1 (stereo unspecified)	12%	i	14%	-27%	i
COc1ccc(C2=NN(C(=O)c3cccs3)C(c3ccccc3O)C2)cc1 (stereo unspecified)	24%	i	21µM*	?	i
CCn1c(SCC(=O)N2CCCc3ccccc32)nc2c1c(=O)n(C)c(=O)n2C	-4%	?	3%	?	2.9µM*
COc1ccc(CNC(=O)C(=O)NCC2CCCO2)cc1 (stereo unspecified)	-27%	18µM*	?	?	i
CCOC(=O)N1CCC(NC(=O)CS(=O)(=O)Cc2nc(-c3cccc(OC)c3)oc2C)CC1	2%	?	-6%	?	i
CCc1ccc([C@@H]2CC(=O)[C@@H]3CN(S(=O)(=O)c4ccccc4C)[C@H](c4ccc(Cl)cc4)C[C@@H]3N2S(=O)(=O)c2ccc(C)cc2)cc1	.	i	.	.	i

From PubChem BioAssay
